Shown are actives, neighbours in structure and some others; about 1.4% of the full set was active somewhere.
BJeLR lethal: kills HRASV12-expressing BJeLR cells; BJeLR (HRASV12) viability, CellTiter-Glo ATP luminescence, 48 h; inhibition, % (no concentration beside the values); hit rate 0.17% among 300,000; in the data active = inhibition above about 50%
Sa RN4220 lethal: S. aureus RN4220 growth inhibition; inhibition, % (no concentration beside the values); hit rate 0.33% among 330,000; OD600, 16 h; in the data active = inhibition above about 85%;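 note: plate controls were untreated cells for no effect and reference antibiotic for full effect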
VHR inh abs: inhibitors of human VHR1 phosphatase (DUSP3); P51452; recombinant VHR phosphatase, pNPP absorbance; inhibition, % at 13.3 µM; hit rate 0.52% among 290,000; AID 1654; in the data active = inhibition above about 50%
Target sequence (P51452 whole entry, looked up): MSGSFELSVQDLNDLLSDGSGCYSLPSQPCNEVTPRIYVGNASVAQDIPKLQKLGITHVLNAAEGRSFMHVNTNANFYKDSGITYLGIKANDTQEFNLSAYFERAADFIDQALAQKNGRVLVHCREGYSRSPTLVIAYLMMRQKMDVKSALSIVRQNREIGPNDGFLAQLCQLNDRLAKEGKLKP
PrPC surface inh: cell surface PrPC inhibition, primary TR-FRET screen. P04156. TR-FRET read-out. inhibition, % at 13.8 µM. hit rate 0.43% among 370,000. AID 720596; in the data active = inhibition above about 24%; note: 0% = median of the test wells and 100% = reference compound wells
SARS 3CLpro inh-1: SARS-CoV 3CLpro protease inhibition | P0C6X7 | recombinant SARS-CoV 3CLpro, quenched FRET peptide cleavage | inhibition, % at 6 µM | hit rate 0.14% among 290,000 | AID 1706; in the data active = inhibition above about 12%
Sa ugtP lethal: kills S. aureus RN4220 lacking UgtP; hit rate 0.54% among 330,000; S. aureus RN4220 ugtP deletion, OD600 growth, 16 h; growth inhibition, % (no concentration beside the values); in the data active = growth inhibition above about 68%;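 note: plate controls were untreated wells for no effect and antibiotic for full effect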
SARS 3CLpro inh-2: SARS 3CLpro inhibition, confirmation assay | shares compounds with SARS 3CLpro inh-1 | QFRET protease activity assay | inhibition, % at 6 µM | hit rate 36% among 380 | AID 1879; in the data active = inhibition above about 13%
Active calls of the source: *; · = not tested or not shown.

SMILES	BJeLR lethal	Sa RN4220 lethal	VHR inh abs	PrPC surface inh	SARS 3CLpro inh-1	Sa ugtP lethal	SARS 3CLpro inh-2
O=C(CSc1ccccc1F)OCC(=O)N1CCN(C(=O)c2ccco2)CC1	11.0	2.3	·	-2.8	·	4.2	·
O=C1C=C(c2cccc(Br)c2)CC(c2ccc(Cl)cc2)C1 (centres undefined)	·	-2.4	·	·	·	-2.3	·
COc1ccc(S(=O)(=O)N2CCN(C(=O)Nc3ccccc3OC)CC2)cc1	8.2	-3.0	6.2	8.5	13.3*	-1.5	-2.2
COc1ccc2c(=O)c3c(=O)n(Cc4ccco4)c(-c4ccco4)nc3oc2c1	-4.5	9.7	14.6	-5.6	4.4	-17.8	·
C[C@@]1(C(NP(=O)(c2ccccc2)c2ccccc2)c2ccccc2)CC1CCO (some centres undefined)	·	11.0	·	·	·	0.5	·
O=C(CCS(=O)(=O)c1ccccc1)N1CCN(c2ccc(F)cc2)CC1	-5.4	4.2	-0.2	-6.5	12.6*	2.0	-0.5
COc1cccc(C(C(=O)Nc2ccc(F)cc2)N(C(=O)Cn2nnc3ccccc32)C2CC2)c1 (centres undefined)	-3.8	-0.2	26.9	-8.5	32.8*	8.9	37.3*
CCN1C(=O)C(=C2C=Cc3cc(C)ccc3N2CC)OC1=S	·	4.1	·	·	·	-5.8	·
Cc1ccc(S(=O)(=O)/C(=C/Cl)NC(=O)c2ccccc2)cc1	-2.9	2.5	-0.5	-3.5	16.2*	0.3	23.1*
CN(C)C1=NCC(Cc2ccccc2)N1CCCCc1ccccc1 (centres undefined)	·	-2.2	·	·	·	-3.7	·
CC(C)CN(CC(C)C)C1=NC(=Cc2ccco2)C(=O)N1c1ccccc1	·	-2.9	·	·	·	11.9	·
COC(=O)C1=C(c2ccc(-c3ccccc3)c(F)c2)CC2CCC1N2C(=O)NCCOc1ccccc1Cl (centres undefined)	·	17.5	·	·	·	8.4	·
O=C(CCl)N1N=C(c2cccs2)CC1c1ccco1 (centres undefined)	22.7	4.9	3.4	-6.5	38.5*	1.0	83.4*
COc1cccc(/C=N/Nc2nc3ccccc3n3cnnc23)c1O	4.2	·	16.4	-5.6	3.4	·	·
CCCCN1CCC2C=CCC(C(=O)N3CCN(c4ccccc4)CC3)C2C1=O (centres undefined)	·	3.9	·	·	·	-1.1	·
Cc1snc(S(=O)(=O)/C(C#N)=N/Nc2cccc(C(F)(F)F)c2)c1C#N	-3.1	·	31.0	·	15.5*	·	2.0
O=[N+]([O-])/C=C/c1cn(Cc2ccc(Cl)cc2)c2ccccc12	2.6	90.2*	15.2	-0.1	6.8	77.1	·
COc1cccc(CNC(=O)c2ccc(CS(=O)(=O)Cc3ccc(C)cc3)o2)c1	-7.2	9.6	12.4	3.5	-3.3	2.3	·
Cc1cc(C)nc(NC(=O)/C=C/c2cccs2)c1	-4.6	1.4	39.7	0.0	2.2	3.5	·
Cc1ccc(S(=O)(=O)N2C(c3ccc4c(c3)OCO4)CC=C(C(=O)O)C2c2ccccc2)cc1 (centres undefined)	·	17.7	·	·	·	21.5	·
CCCOC(=O)c1c(-c2ccc(C)cc2C)csc1NC(=O)C1C2CCC(O2)C1C(=O)O (centres undefined)	-3.0	11.7	-1.5	2.9	12.5*	81.6	0.9
Cc1nc(N2CCC(C)CC2)c2c(C)c(C(=O)Nc3ccc4c(c3)OCCO4)sc2n1	-7.3	5.1	5.3	5.7	14.2*	-9.2	2.7
Clc1ccccc1Nc1nc(-c2cccnc2)cs1	1.3	4.6	-13.6	1.1	13.9*	4.3	10.9
Cc1ccc(Nc2nc(N)c([N+](=O)[O-])c(N3CCOCC3)n2)cc1C	-18.8	9.8	5.7	-21.2	12.8*	-17.9	-3.6
COc1ccccc1CCNC(=O)C(=O)NCC1OCCN1S(=O)(=O)c1ccc2c(c1)OCCO2 (centres undefined)	4.5	-1.4	-3.0	-2.4	12.9*	-1.8	-1.1
SMILES	BJeLR lethal	Sa RN4220 lethal	VHR inh abs	PrPC surface inh	SARS 3CLpro inh-1	Sa ugtP lethal	SARS 3CLpro inh-2
O=C(COC(=O)CCc1c[nH]c2ccccc12)NC(c1ccccc1)c1ccccc1	-7.2	6.1	17.7	6.2	13.1*	0.9	0.8
CCOc1cc(C(N)=O)cc(Br)c1OC	16.9	-1.3	8.7	3.5	15.0*	5.1	-1.1
COC(=O)NC1CC2C3CCC4CC(OC)CC[C@]4(C)C3CC[C@]12C (some centres undefined)	·	-6.7	·	·	·	-1.5	·
COc1ccc(C)cc1NC(=O)CSc1nc2scc(C)c2c(=O)[nH]1	4.5	9.6	-7.2	13.6	12.8*	-7.0	2.8
Cc1c(CCOC(=O)C23CC4CC(CC(C4)C2)C3)sc[n+]1Cc1ccccc1	14.4	-7.3	11.0	2.9	1.9	71.3	·
N=c1c2c(-c3ccccc3)c(-c3ccccc3)n(Cc3ccco3)c2ncn1CCCO	18.5	-4.5	-11.5	-3.7	-0.8	12.8	·
NC(CO)c1nnc(C(CC(=O)O)NC(=O)C2CCNCC2)o1 (centres undefined)	·	4.1	·	·	·	-5.4	·
CC1C(c2ccccc2)OC(c2ccccc2Br)N1C (centres undefined)	·	13.8	·	·	·	6.5	·
O=C(c1cc(=O)[nH]c2ccccc12)N1CCN(c2ccccc2)CC1	5.3	2.8	-15.2	6.0	32.3*	1.5	31.4*
Cc1ccc(CN2C(Cc3ccccc3)C(=O)CS2(=O)=O)cc1 (centres undefined)	·	12.2	·	·	·	3.7	·
Cc1ccc(NC(=S)Nc2cccc3cnccc23)cc1C	6.4	-1.9	43.8	-0.5	0.1	-3.8	·
Cc1cc(=O)oc2cc(OC(=O)c3ccco3)ccc12	2.5	10.4	-14.5	3.7	28.9*	8.4	70.0*
COC(=O)[C@@H](Cc1c[nH]c2ccccc12)NC(=O)c1cc(=O)[nH]c2ccccc12	6.1	5.3	21.7	2.1	13.6*	8.9	2.3
Cc1cc(=O)oc(C)c1C(=O)n1nc(C)c2c1CC1C2C1(C)C (centres undefined)	·	10.2	·	·	·	6.7	·
CCOC(=O)c1oc2nc(CC(C)C)c3c(c2c1N)CCCC3	-4.5	1.7	3.5	-5.7	13.3*	32.5	3.1
CCn1nc(-c2ccccc2)nc2c(=O)n(C)c(=O)nc1-2	0.5	94.9*	31.2	·	16.8*	99.9*	36.6*
O=C(NC(=S)Nc1ccc(Cl)cc1)c1ccccc1	-8.4	3.9	8.8	-7.6	3.0	24.1	·
O=C(NCC1CCCO1)c1sc2ccccc2c1Cl (centres undefined)	12.4	2.6	21.2	8.8	0.4	0.9	·
O=[N+]([O-])c1ccccc1/C=C/C=N/n1c(-c2ccco2)n[nH]c1=S	-0.6	·	14.9	-18.7	15.3*	·	4.1
COC(=O)C1=C(c2cc3ccccc3s2)CC2CCC1N2C(=O)NC(C)C (centres undefined)	·	3.1	·	·	·	-6.1	·
COc1cccc(CNC(=O)c2ccc(CS(=O)(=O)Cc3ccccc3C)o2)c1	2.0	0.0	57.7*	0.3	-7.1	1.7	·
